# Screens deposited in PubChem BioAssay by several laboratories.
# ANO1 block: blocks the mouse calcium-activated chloride channel TMEM16A. Q8BHY3. HEK293 TMEM16A/YFP iodide influx fluorescence, ionomycin. normalized B-score (activity score, 25-100; higher = stronger inhibition) at 10 µM. hit rate 1.2% among 310,000. AID 588511;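 active means ratio plate-corrected score three or more library SD toward inhibition, starting fluorescence score within five deviations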;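 further: score derived from kinetic fluorescence span divided by baseline fluorescence per well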
# Target sequence (Q8BHY3 whole entry, looked up): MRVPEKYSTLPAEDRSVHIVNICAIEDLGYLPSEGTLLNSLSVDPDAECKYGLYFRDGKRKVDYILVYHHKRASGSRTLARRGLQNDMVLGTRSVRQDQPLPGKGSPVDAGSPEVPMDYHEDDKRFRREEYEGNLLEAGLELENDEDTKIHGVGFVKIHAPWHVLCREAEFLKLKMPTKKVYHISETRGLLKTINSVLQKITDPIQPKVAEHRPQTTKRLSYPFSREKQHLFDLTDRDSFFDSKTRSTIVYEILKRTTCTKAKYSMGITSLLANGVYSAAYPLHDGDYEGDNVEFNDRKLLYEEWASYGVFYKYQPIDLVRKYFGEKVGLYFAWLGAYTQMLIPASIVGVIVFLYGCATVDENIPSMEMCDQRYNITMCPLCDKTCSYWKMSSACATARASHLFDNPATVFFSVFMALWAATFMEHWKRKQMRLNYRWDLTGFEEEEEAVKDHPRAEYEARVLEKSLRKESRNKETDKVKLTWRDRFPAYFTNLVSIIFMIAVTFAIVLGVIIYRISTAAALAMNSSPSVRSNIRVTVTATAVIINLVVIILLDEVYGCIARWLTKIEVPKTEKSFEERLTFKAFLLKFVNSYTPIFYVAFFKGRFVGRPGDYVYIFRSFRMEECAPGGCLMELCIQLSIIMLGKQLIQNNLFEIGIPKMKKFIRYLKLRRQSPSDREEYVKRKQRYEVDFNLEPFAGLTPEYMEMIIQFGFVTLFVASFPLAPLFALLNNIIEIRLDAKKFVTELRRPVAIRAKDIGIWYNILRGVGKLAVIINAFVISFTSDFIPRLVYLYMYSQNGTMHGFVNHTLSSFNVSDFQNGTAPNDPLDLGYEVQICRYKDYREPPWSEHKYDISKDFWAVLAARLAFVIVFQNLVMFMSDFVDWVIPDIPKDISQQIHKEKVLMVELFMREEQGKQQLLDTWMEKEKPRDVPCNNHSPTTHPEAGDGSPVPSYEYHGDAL
# MEKK3 PB1 HTS: modulators (inhibitors or enhancers) of MEK5 binding to human MEKK3 PB1 domain; Q99759; bead-based flow cytometry, Alexa488-MEK5 binding to MEKK3; actives lie on both sides; 0 = blocked by unlabeled MEK5, 100 = vehicle; binding response (% of control), % at 10 µM; hit rate 1.4% among 290,000; AID 1529;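 active means binding response more than 3 SD above or below the average of its plate-row segment, actives on both sides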;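 further: Alexa488 bead fluorescence after subtracting the streptavidin-only scavenger bead signal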
# MEKK2mut PB1 HTS: signal of MEK5 binding to mutant human MEKK2 PB1 domain | percent response, % at 10 µM | hit rate 0.35% among 290,000 | bead flow cytometry, Alexa488-MEK5 binding to MEKK2 mutant; in the data active means percent response above about 24%, passing the limit was not always enough
# MEKK2wt PB1 HTS: raises or lowers MEK5 binding to wildtype human MEKK2 PB1 domain | bead flow cytometry, Alexa488-MEK5 binding to MEKK2 WT; actives lie on both sides | AID 1531 | binding response (% of control), % at 10 µM | Q9Y2U5 | hit rate 1.1% among 290,000; in the data active means binding response below about 67% or above about 130%
# ANO1 activ: mouse TMEM16A channel activation, primary screen; AID 623877; HEK293 TMEM16A/YFP-H148Q/I152L, iodide quench fluorescence; hits give low values; B-score at 10 µM; hit rate 0.3% among 340,000;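 active means fluorescence-ratio B-score plate-corrected deviation score at least 3 library SD below zero, with starting fluorescence score within 5 deviations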;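 further: channel opened by trigger with iodide after compound preincubation; score built on the fluorescence ratio of max minus min over baseline; more negative score means more quench and so TMEM16A activation or potentiation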
# NTR1 ag: NTR1 (human) agonism. P30989. NTR1-U2OS beta-arrestin-GFP spot imaging, agonist mode. activation, % at 20 µM. hit rate 0.17% among 330,000;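 active means activation at or above 40% of the spot to cytoplasm intensity ratio, with at least 20 cells analyzed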;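 further: 0% = DMSO without peptide and 100% = 100 nM NTR1 peptide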
# Numbers without * were called inactive; i = inactive; . = not tested or not shown; ! = not confirmed by another sample; [ ] = another dose, or the depositor's remark. Hits are enriched below; roughly 3.4% of the tested compounds scored in any of these assays.
SMILES,ANO1 block,MEKK3 PB1 HTS,MEKK2mut PB1 HTS,MEKK2wt PB1 HTS,ANO1 activ,NTR1 ag
Cc1sc(NC(=O)c2sc3nc4c(C)cccc4cc3c2N)c(C#N)c1C,i,101.0,-5.0,87.0,i,0.5
COC(=O)CCC(=O)OC1(C)C(=O)C2=CN(CC3CC3)C(c3ccc(OC)cc3)=CC2=C(Br)C1=O (centres undefined),i,93.0,-8.0,-10.0*,i,-2.7
COc1ccc(-c2csc(NC3CCCCC3)n2)c(OC)c1,i,98.0,2.0,-4.0*[inhibitor],i,1.5
COCc1cc(=O)n2[nH]cc(-c3ccccc3)c2n1,i,107.0,8.0,107.0,i,-0.9
S=C(Nc1cc(Cl)cc(Cl)c1)NC1CCN(Cc2ccccc2)CC1,i,103.0,10.0,135.0*,i,52.4*
COc1cc(/C=C2/C(=O)c3cccc([N+](=O)[O-])c3C2=O)c(Br)cc1O,25*,104.0,-1.0,102.0,i,.
CCOC(=O)C(C)On1c(-c2ccc(Cl)cc2)nc2ccc([N+](=O)[O-])cc21 (centres undefined),100*,101.0,3.0,102.0,i,26.7
O=C(Nc1ccnn1C1CCN(C(=O)c2cnsn2)CC1)c1cccc(F)c1,i,98.0,2.0,101.0,i,-0.5
O=c1c2cc(Cl)ccc2nc(-c2ccc(Cl)c(Cl)c2)n1O,100*,115.0,4.0,111.0,i,30.9
C/C(=N\Nc1ncc(Cl)cc1Cl)c1ccccn1,.,101.0,-6.0,96.0,-7.78*,.
COCCNC(=O)COc1ccc(Br)cc1Cl,100*,100.0,-3.0,103.0,i,2.4
O=C1NC(c2cccc(Br)c2)=N/C1=C\c1ccco1,i,123.0,-1.0,100.0,i,5.5
COc1ccc(Nc2ccnc3ccccc23)cc1,i,113.0,16.0,119.0,i,-0.7
CC1CCCC(C)N1C(=O)COC(=O)c1cc(-c2cccs2)nn1-c1ccccc1 (centres undefined),i,.,.,.,i,4.1
CCCCCCCCCn1c2c(c(=N)c3c1CCC3)CCC2,100*,96.0,4.0,119.0,i,36.3
CCc1cc(=O)oc2cc(C)cc(OCC(=O)NCc3ccncc3)c12,i,102.0,1.0,105.0,i,-0.6
Cc1cccc(S(=O)(=O)NNC(=O)Cc2cccn2C)c1,25*,92.0,-7.0,90.0,i,2.5
Cc1ccc(CNC(=O)C2CCCC2)cc1,i,.,.,.,i,0.1
O=C(CSc1nc2ccccc2[nH]1)NCC1CCCO1 (centres undefined),i,97.0,12.0,102.0,i,0.1
CCCCn1c(N)c(N(CC(C)C)C(=O)Cc2ccc(S(=O)(=O)N3CCOCC3)s2)c(=O)[nH]c1=O,.,.,.,.,-7.53*,.
CN(C)CCCN(C(=O)c1ccc(Br)s1)c1nc2cc3c(cc2s1)OCCO3,i,.,.,.,i,4.1
CN(CC1CCCO1)S(=O)(=O)c1ccc(C(=O)Nc2nc(-c3ccccn3)cs2)cc1 (centres undefined),25*,97.0,1.0,100.0,i,10.9
COc1ccc(C(=O)CSc2ccccc2C(=O)O)cc1,i,105.0,9.0,109.0,i,1.3
CCn1c(N)c(C(=O)NC)sc1=S,100*,104.0,8.0,108.0,i,-1.7
N#C/C(=C(/O)c1ccc(F)cc1)c1nc2ccccc2s1,25*,102.0,-7.0,89.0,i,-0.3
SMILES,ANO1 block,MEKK3 PB1 HTS,MEKK2mut PB1 HTS,MEKK2wt PB1 HTS,ANO1 activ,NTR1 ag
O=C(O)C1CCC(c2ccc(-c3ccccc3)cc2)CC1 (centres undefined),i,94.0,2.0,98.0,i,1.2
COc1ccccc1C(=O)NNC(=S)NC(=O)c1sc2ccccc2c1Cl,100*,96.0,-1.0,102.0,-6.16*,5.7
CN1C(=O)/C(=C/c2cn(CC(=O)N3CCCCC3)c3ccccc23)NC1=S,i,102.0,3.0,95.0,-6.2*,-1.0
O=C(Nc1nnc(-c2cccs2)o1)c1cccc(Oc2ccccc2)c1,25*,102.0,6.0,100.0,i,2.2
CCc1ccc(NC(=O)C(C)Oc2nnc(-c3cccs3)c(-c3cccs3)n2)cc1 (centres undefined),i,104.0,4.0,93.0,i,-0.1
Cc1cccc(C(=O)N/C(=C\c2ccc(C)o2)C(=O)O)c1,i,98.0,2.0,-3.0*,i,0.1
OC(COc1ccc2ccccc2c1)CN1CCCC1 (centres undefined),i,90.0,2.0,102.0,i,3.1
COc1ccc(NC(=S)NC(NC(=O)c2cccc3ccccc23)C(Cl)(Cl)Cl)c([N+](=O)[O-])c1 (centres undefined),i,103.0,1.0,105.0,-7.41*,12.7
CCC(NC(=O)Nc1nnc(C(F)(F)F)s1)(C(F)(F)F)C(F)(F)F,100*,103.0,2.0,101.0,i,7.1
CCOc1ccc2nc(N(CCCN(C)C)C(=O)c3ccc(S(=O)(=O)N4CCCC4)cc3)sc2c1,i,106.0,16.0,124.0,i,1.5
NC(=O)C1(N2CCCCC2)CCN(C(=O)Nc2ccccc2C(F)(F)F)CC1,100*,97.0,4.0,101.0,.,1.5
C=CCOC(=O)c1c(C)nc2cc3c(cc2c1C)OCO3,i,118.0,4.0,109.0,i,1.9
Cc1[nH]c2ccccc2c1C(=O)C(=O)N1CCN(c2cccc(Cl)c2)CC1,i,96.0,-2.0,97.0,-52.8*,4.0
Cc1oc(-c2ccc(Cl)cc2)nc1CN1CCCC(C(=O)N2CCOCC2)C1 (centres undefined),i,98.0,0.0,103.0,i,-0.6
Nc1ccc2c(c1)Oc1ccccc1C=C2,i,81.0,-14.0,84.0,-5.29*,0.1
COc1cccc(CNC(=O)CSCc2cnn(-c3ccccc3)c2-n2cccc2)c1OC,100*,98.0,-2.0,94.0,i,2.7
O=C1OC(c2cccs2)=N/C1=C\c1ccc(-c2ccccc2Cl)o1,.,105.0,82.0*,62.0*,i,.
CSc1nnc(N2C(=O)C(O)=C(C(=O)c3ccco3)C2c2ccc(F)cc2)s1 (centres undefined),i,101.0,-1.0,104.0,-6.56*,.
